This is a sample that favours compounds with a hit; in the whole collection about 8.1% have one here.
SW480 rereplic = induces DNA re-replication in SW480 colon adenocarcinoma cells; 340,000 compounds, 1.8% hits; Potency, µM (highest dose often 46.1 µM), hits mostly activators; SW480 DNA re-replication, Hoechst DNA content imaging, 48 h; note: nearly all actives have a fitted effect of over 55% in size
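Cells (250 per well) received 23 nL compound or DMSO by pin tool and were kept 48 hr at 37 C, 5% CO2. Nuclei were then stained with Hoechst for 40 min and scanned for DNA content.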
KB-3-1 tox = kills parental KB-3-1 adenocarcinoma cells. Potency, µM (highest dose often 46.1 µM), actives largely listed as cytotoxic. KB-3-1 viability, CellTiter-Glo ATP luminescence, 72 h. 400,000 compounds, 1.4% hits. AID 1347075; note: nearly all actives have a fitted effect of over 60% in size
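Screening of KB-3-1 cells (DMEM, 10% FBS, phenol-red free) ran from lowest to highest compound concentration; after 72 h at 37 °C viability was read luminescently and curves fitted.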
ELG1 DNA repair = ELG1-dependent DNA repair inhibition. Potency, µM (highest dose often 46.1 µM), usual class: inhibitors. 330,000 compounds, 2.3% hits. HEK293T ELG1-luciferase reporter, luminescence, 16 h; DNA damage induced by 5-fluorouridine; note: nearly all actives have a fitted effect of over 55% in size
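Overnight (16 hr) co-exposure of 2,000 cells/well to 5-fluorouridine and compound at 37 °C preceded detection. Luciferase was quantified via ONE-Glo luminescence; loss of signal denotes inhibition.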
MCF10A rerep = induces DNA re-replication in MCF 10a normal breast cells; MCF 10A DNA re-replication, Hoechst nuclear intensity, 48 h; Potency, µM (highest dose often 46.1 µM), most hits filed as activators; 350,000 compounds, 2.9% hits; note: nearly all actives have a fitted effect of over 50% in size
KB-V1 MDR tox = KB-V1 MDR subline cytotoxicity; KB-V1 MDR cells viability, CellTiter-Glo, 72 h; 400,000 compounds, 3.4% hits; Potency, µM (titrated, usually from 46.1 µM), hits mostly cytotoxic; AID 1347076; note: nearly all actives have a fitted effect of over 60% in size
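In this primary screen, KB-V1 cells overexpressing P-gp are incubated with library compounds (lowest to highest concentration) for 72 h at 37 degrees C before a luminescent ATP viability read.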
Each line names hits and unclear results; the compound was inactive in the other large screens; ! = not confirmed by another sample. Calls come from the whole dose curve; as a rule, active = well fitted curve in the direction sought with a large enough effect; inconclusive = small, poorly fitted or top-dose-only effect, or another doubt; inactive = no such curve, though single readings can be large; an effect the other way counts as inactive or inconclusive.

O=C(C1CCC(CNS(=O)(=O)c2cccc3nsnc23)CC1)N1CC=C(c2ccccc2)CC1 (stereo not drawn)	KB-3-1 tox inconclusive, ELG1 DNA repair 20.6µM
O=C(Nc1ccnn1C1CCN(Cc2c(F)cccc2Cl)CC1)C1CCCC1	none
Cc1ccc(S(=O)(=O)Oc2cccc(/C=N/n3cnnc3)c2)cc1	SW480 rereplic inconclusive, KB-3-1 tox inconclusive, ELG1 DNA repair inconclusive, MCF10A rerep inconclusive, KB-V1 MDR tox 18.4µM
Cc1sc(NC(=O)c2ccco2)c(C(c2ccncc2)N2CCOCC2)c1C (stereo not drawn)	none
CC(=O)C1=C(O)C(=O)N(CCc2ccccc2)C1c1ccccc1[N+](=O)[O-] (stereo not drawn)	none
CC(C)NC(=O)NC(=O)CSc1ccc(S(=O)(=O)N2CCOCC2)cn1	none
N#Cc1ccccc1NC(=O)c1cnc(N2CCOCC2)c2ccccc12	none (no result: SW480 rereplic, ELG1 DNA repair, MCF10A rerep)
CCCCNc1c(-c2ccc(OC)c(SC(C)CC)c2)nc2ccc(C)cn12 (stereo not drawn)	KB-3-1 tox inconclusive, ELG1 DNA repair 7.3µM, MCF10A rerep inconclusive, KB-V1 MDR tox 18µM!
CCOc1ccc(/C=C/c2nc(C#N)c(NCCCN(C)C)o2)cc1	SW480 rereplic 18.4µM, MCF10A rerep 6.51µM
Cc1cccc(CN2Cc3cccc4c3[C@H](C=CC4)CC2=O)c1	none (no result: SW480 rereplic, ELG1 DNA repair, MCF10A rerep)
CCn1c(SCC(=O)N(C)C)nc2cc(S(=O)(=O)N3CCCCC3)ccc21	KB-V1 MDR tox 21µM
O=C(CN1C(=O)/C(=C\c2cccc(Br)c2)Oc2ccccc21)NCCCN1CCOCC1	SW480 rereplic 15µM, MCF10A rerep 2.9µM, KB-V1 MDR tox inconclusive
COC(=O)c1ccccc1NC(=O)c1cccc(COc2ccccc2Cl)c1	SW480 rereplic inconclusive, KB-3-1 tox inconclusive, ELG1 DNA repair inconclusive, MCF10A rerep 2.6µM, KB-V1 MDR tox inconclusive
Brc1ccc(-c2nnc3c4ccccc4nc(N4CCOCC4)n23)cc1	KB-V1 MDR tox 2.6µM
Cc1[nH][nH]c(=O)c1C(c1c(C)[nH][nH]c1=O)c1cn(Cc2ccc(Cl)c(Cl)c2)c2ccccc12	SW480 rereplic 9.2µM, KB-3-1 tox 23µM, ELG1 DNA repair inconclusive, MCF10A rerep inconclusive, KB-V1 MDR tox 13µM
Cc1cccc(C)c1NC(=O)C(Cl)=C(Cl)Cl	SW480 rereplic inconclusive, KB-3-1 tox 18µM, KB-V1 MDR tox inconclusive
O=C(CCN1C(=O)/C(=C\c2ccccc2F)SC1=S)N1CCCCC1	SW480 rereplic inconclusive, KB-3-1 tox 10.3µM, MCF10A rerep inconclusive, KB-V1 MDR tox inconclusive
COc1ccc(C)c2sc(N(CCCN(C)C)C(=O)CS(=O)(=O)c3ccc(F)cc3)nc12	MCF10A rerep 3.7µM
CCOC(=S)SCC(=O)N1CCc2cc(OC)ccc2C1C1C(=O)CCCC1=O (stereo not drawn)	SW480 rereplic 10µM, KB-3-1 tox inconclusive, MCF10A rerep inconclusive, KB-V1 MDR tox inconclusive
Cc1ccc(C(=O)N2CCN(Cc3ccc4c(c3)OCO4)CC2)cc1S(=O)(=O)N1CCOCC1	KB-V1 MDR tox 16.4µM
Fc1cccc(Cl)c1CNCCSc1nnnn1-c1ccccc1	none (no result: SW480 rereplic, ELG1 DNA repair, MCF10A rerep)
COc1cccc(C2(C)NC(=O)N(CC(=O)c3cc(C)n(C4CC4)c3C)C2=O)c1 (stereo not drawn)	KB-V1 MDR tox 16µM
CC1(c2ccccc2)CC(c2ccccc2)=C(C#N)C(=O)N1 (stereo not drawn)	KB-V1 MDR tox inconclusive (no result: ELG1 DNA repair)
COc1cccc2[nH]c3c(N4CCc5ccccc5C4)ncnc3c12	ELG1 DNA repair 13µM, MCF10A rerep inconclusive
COc1cc2sc3ccc(-c4ccc5[nH]ccc5c4)cc3c(=O)c2cc1OC	SW480 rereplic inconclusive, KB-V1 MDR tox inconclusive (no result: ELG1 DNA repair)
Cc1ccc(S(=O)(=O)N2[C@@H](c3ccccc3)C(C(=O)O)=CC[C@H]2c2ccc(C(C)C)cc2)cc1	KB-V1 MDR tox inconclusive
c1ccc(-c2nc(N3CCOCC3)c3ccccc3n2)nc1	SW480 rereplic inconclusive, ELG1 DNA repair 16.4µM, MCF10A rerep inconclusive, KB-V1 MDR tox inconclusive
COC(=O)c1ccc(-c2nc(O)c(C)s2)cc1	none
COc1ccc(NC(=O)CSCC(=O)N(C)Cc2ccc3c(c2)OCCO3)cc1	KB-V1 MDR tox 14.6µM
Cc1nn(-c2ccccc2)c(C)c1C(=O)OCC(=O)N(C)c1ccccc1	ELG1 DNA repair inconclusive
O=C(NC(=S)NCCO)c1sc2ccccc2c1Cl	ELG1 DNA repair inconclusive
N#Cc1ccc(Oc2nc(Nc3ccc(F)cc3)nc(N3CCCC3)n2)cc1	ELG1 DNA repair 16µM, KB-V1 MDR tox inconclusive
OC(CNCC1COc2ccccc2O1)COCc1cccs1 (stereo not drawn)	KB-3-1 tox inconclusive, KB-V1 MDR tox 21µM
CCc1ccccc1N1C(=O)C2CC=CCC2C1=O (stereo not drawn)	none
CCOc1ccc(C(=O)OCC(=O)Nc2cccnc2Cl)cc1OCC	ELG1 DNA repair inconclusive, KB-V1 MDR tox 18µM
Cc1cc(C)c2c(CCl)cc(=O)oc2c1	SW480 rereplic 3.7µM, KB-3-1 tox inconclusive, MCF10A rerep 5.2µM, KB-V1 MDR tox inconclusive
COc1ccc(/C=C2\SC(=S)N(CCCC(=O)Nc3ccc(C(=O)O)cc3)C2=O)cc1OC	none
CCC(C)Sc1ccc(-c2nc3ccc(C)cn3c2NCc2ccccc2)cc1OC (stereo not drawn)	SW480 rereplic inconclusive, ELG1 DNA repair inconclusive, MCF10A rerep 6.5µM, KB-V1 MDR tox inconclusive
CC(=O)Oc1ccc(N2C(=O)C3C(C2=O)C2C=CC3C23CC3)cc1[N+](=O)[O-] (stereo not drawn)	KB-V1 MDR tox inconclusive
CCOC(=O)C1=C(C)NC(C)=C(C(=O)OCC)C1C(=O)OCC(=O)NC	none
O=C(NC1CCCCC1)C(c1cccs1)N(C(=O)C(F)(F)F)c1ccccc1 (stereo not drawn)	SW480 rereplic inconclusive, MCF10A rerep 15µM
O=C(Nc1nc(-c2ccccc2)cs1)c1ccc(=O)[nH]c1	KB-3-1 tox inconclusive, KB-V1 MDR tox 18µM
CC1CC(C)(C)Nc2ccc(N=O)cc21 (stereo not drawn)	SW480 rereplic 2.3µM, ELG1 DNA repair inconclusive, MCF10A rerep 23µM
Cc1ccc(S(=O)(=O)N(CC(=O)NCc2ccco2)Cc2ccccc2F)cc1	KB-V1 MDR tox 8.2µM
CCN(CCO)c1nc(N2CCCCC2)c2cnn(C)c2n1	none

High-throughput results deposited in PubChem by National Center for Advancing Translational Sciences (NCATS).
